Experimental data taken from PubChem BioAssay (NCATS).
Records with an inconclusive call do not appear. Unmarked numbers belong to inactive results. Activity calls are given as the source filed them. Calls follow the shape of the dose curve; as a rule, active = well fitted inhibition curve with a large enough effect; inconclusive = small, poorly fitted or top-dose-only effect; inactive = flat fitted curve, though single readings scatter.

test system: NIH3T3; assay: Cytotoxic Profiling of Annotated Libraries Using Quantitative High-Throughput Screening (AID 1296008); conditions: Five cell lines viability, CellTiter-Glo ATP luminescence, 48-72 h; max response: active compounds read low; also: nearly all actives have a fitted effect of over 60% in size
Outline: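 Compounds were pin-transferred onto cells and incubated 48 or 72 hr at 37 degree Celsius, 95% humidity. CellTiter-Glo was added, plates sat 10 min at room temperature, then ATP-coupled luminescence was imaged as the viability read-out.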
% is scaled to controls: 0 for no effect and ±100 for the full control effect; potency is read from the fitted curve at half-maximal effect.

Question: How did the max response turn out when `CC(Cc1cc2c(c(C(N)=O)c1)N(CCCO)CC2)NCCOc1ccccc1OCC(F)(F)F` (stereo not drawn) was run?
Answer: 2.09%

Question: How did the max response turn out when `COC(=O)C1(C)CCC2(C(=O)O)CCC3(C)C(=CCC4C5(C)CC(O)C(OC6OCC(O)C(O)C6O)C(C)(CO)C5CCC43C)C2C1` (stereo not drawn) was run?
Answer: -9.3%

Question: Which max response does the source give for `C=CC1C(OC2OC(CO)C(O)C(O)C2O)OC=C2C(=O)N3C(C(=O)O)Cc4c([nH]c5ccccc45)C3CC21` (stereo not drawn) here?
Answer: -3.8%

Question: For `C/C=C(\C)C(=O)OCC1OC(OC2OC(COC(=O)/C(C)=C/C)C(OC3OC(CO)C(OC(=O)/C(C)=C/C)C(OC(=O)/C(C)=C/C)C3O)C(O)C2O)C(O)C(O)C1OC1OC(CO)C(OC(=O)/C(C)=C/C)C(OC(=O)/C(C)=C/C)C1O` (stereo not drawn), which max response is on record?
Answer: -26.7%

Question: With `C=C1CCC2C(C)(C(=O)O)CCCC2(C)C1CC/C(=C\CO)CO` (stereo not drawn) as the molecule, how does the max response read?
Answer: 3.98%

Question: With `Cc1[nH]nc(C(F)(F)F)c1Cc1sc2c(c1C(=O)N1C[C@](C)(O)CO1)c(=O)n(C)c(=O)n2C(C)C` as the molecule, how does the Potency read?
Answer: 13 µM (active)

Question: Which Potency does the source give for `CN(C)CCCCC(=O)Nc1ccc(NC(=S)NC(=O)c2ccc(C(C)(C)C)cc2)cc1` here?
Answer: 7.31 µM (active)

Question: With `CC/C=C\CC1C(=O)C=CC1(CCCCCCCC(=O)O)OC(C)=O` (stereo not drawn) as the molecule, how does the max response read?
Answer: 4.26%

Question: With `CC1CC(=O)C2=C(CCC3(O)C(O)c4c(O)cccc4C(=O)C23O)C1` (stereo not drawn) as the molecule, how does the max response read?
Answer: 1.72%

Question: For `C=C(C(=O)O)[C@@H]1CC[C@@]2(C)CC[C@H](O)[C@@]2(C(C)=O)C1`, which max response is on record?
Answer: -3.95%

Question: How did the max response turn out when `C=C1CC[C@H]2[C@@](C)(CCC(O)[C@@]2(C)CO)[C@@H]1CCC1=CCOC1=O` (stereo partly drawn) was run?
Answer: -1.37%

Question: How did the max response turn out when `COC1CC(O[C@H]2CC[C@@]3(C)C(CCC4C3[C@H](OC(C)=O)[C@@H](OC(=O)/C=C/c3ccccc3)[C@]3(C)C(C(C)=O)CC[C@]43O)C2)OC(C)C1OC1CC(OC)C(OC2CC(OC)C(OC3OC(C)C(OC4OC(CO)C(O)C(O)C4O)C(OC)C3O)C(C)O2)C(C)O1` (stereo partly drawn) was run?
Answer: -9.54%

Question: For `COC(=O)C1=CO[C@@H](O[C@@H]2O[C@H](CO)[C@@H](O)[C@H](O)[C@H]2O)[C@H]2[C@@H]1CC(OC)O[C@@H]2C` (stereo partly drawn), which max response is on record?
Answer: -1.67%
